This is an account of results in PMC12820563, “FoxP3 forms a head-to-head dimer in vivo and stabilizes its multimerization on adjacent microsatellites”.

Whole data set: some 16,000 sequences, median “rpm ratio (pull-down/input)” near 0.94, cut for the highest 2% near 1.7. Shown is part of a subset that was picked to be rich in the highest values.

The experiment has as its target T1, MBP-FoxP1dN (Mus musculus, UniProt P58462 326-579).
T1 sequence: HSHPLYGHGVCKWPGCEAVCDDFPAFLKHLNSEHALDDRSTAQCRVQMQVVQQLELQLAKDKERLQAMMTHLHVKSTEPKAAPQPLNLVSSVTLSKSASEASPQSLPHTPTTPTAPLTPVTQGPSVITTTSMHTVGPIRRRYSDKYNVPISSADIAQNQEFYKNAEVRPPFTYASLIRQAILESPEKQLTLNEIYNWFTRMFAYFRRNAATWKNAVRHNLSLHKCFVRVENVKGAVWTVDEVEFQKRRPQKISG
The experiment in a line: PD-seq (MBP pull-down with sequencing); 20 mM Tris-HCl pH 7.5, 100 mM NaCl, 1.5 mM MgCl2, 0.4 uM protein, 0.1 uM dsDNA library, 30 min, room temperature, amylose pull-down; high values mean tight binding. The following applies: protein: recombinant; tags: His6-MBP; chain copies: 2; dsDNA, one strand shown. In outline:
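Amylose resin was used to capture complexes formed during 30 min at room temperature in Tris pH 7.5 buffer with NaCl and MgCl2 between 0.4 µM His6-MBP-tagged mouse FoxP3 or FoxP1 fragment lacking the N-terminus, expressed in E. coli, and 0.1 µM Klenow-filled double-stranded degenerate DNA library. After three washes, the DNA was released with proteinase K, barcoded by PCR and sequenced on Illumina. Binding is pooled-replicate reads-per-million enrichment, pull-down over input.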
Turning to “GATGATTGTTCTCCCAGCTGATGAATTGATGCCATCGAGTAAACAAATTTTCCTAATCTTTCTGTTCAAGCGCCATCTAC”, the binding signal was 1.39 RPM ratio (pull-down/input).

As for “GATGATTGTTCTCCCAGCTGATGAATTGATGACATCGAGTAAACAAATTTTCCTAATCTTTCTGTTCAAGCGCCATCTAC”, the binding signal was 1.34 RPM ratio (pull-down/input).

As for “GATGATTGTTCTCCCAGCTGATGAATTACTGACCTCGAGTAAACAAATTTTCCTAATCTTTCTGTTCAAGCGCCATCTAC”, the binding signal is 0.91 RPM ratio (pull-down/input).

Consider “GATGATTGTTCTCCCAGCTGATGAATTCTTATTTTCGAGTAAACAAATTTTCCTAATCTTTCTGTTCAAGCGCCATCTAC”, for which the binding signal is 2.25 RPM ratio (pull-down/input).

Turning to “GATGATTGTTCTCCCAGCTGATGAATTCTGTTAGTCGAGTAAACAAATTTTCCTAATCTTTCTGTTCAAGCGCCATCTAC”, the binding signal was 1.29 RPM ratio (pull-down/input).

As to “GATGATTGTTCTCCCAGCTGATGAATTCCTTCTCTCGAGTAAACAAATTTTCCTAATCTTTCTGTTCAAGCGCCATCTAC”, the binding signal is 0.736 RPM ratio (pull-down/input).

For “GATGATTGTTCTCCCAGCTGATGAATTGATATTGTCGAGTAAACAAATTTTCCTAATCTTTCTGTTCAAGCGCCATCTAC”, the binding signal was 2.35 RPM ratio (pull-down/input).

On to “GATGATTGTTCTCCCAGCTGATGAATTAGCAGGATCGAGTAAACAAATTTTCCTAATCTTTCTGTTCAAGCGCCATCTAC”, for which the binding signal was 0.814 RPM ratio (pull-down/input).

On to “GATGATTGTTCTCCCAGCTGATGAATTGTTATTTTCGAGTAAACAAATTTTCCTAATCTTTCTGTTCAAGCGCCATCTAC”, for which the binding signal was 3.47 RPM ratio (pull-down/input).

In the case of “GATGATTGTTCTCCCAGCTGATGAATTTTTTATCTCGAGTAAACAAATTTTCCTAATCTTTCTGTTCAAGCGCCATCTAC”, the binding signal is 0.997 RPM ratio (pull-down/input).

With “GATGATTGTTCTCCCAGCTGATGAATTATACAGTTCGAGTAAACAAATTTTCCTAATCTTTCTGTTCAAGCGCCATCTAC”, the binding signal was 1.18 RPM ratio (pull-down/input).

For the sequence “GATGATTGTTCTCCCAGCTGATGAATTATTATTTTCGAGTAAACAAATTTTCCTAATCTTTCTGTTCAAGCGCCATCTAC”, the binding signal is 3.1 RPM ratio (pull-down/input).

With “GATGATTGTTCTCCCAGCTGATGAATTCTATTGATCGAGTAAACAAATTTTCCTAATCTTTCTGTTCAAGCGCCATCTAC”, the binding signal was 2.09 RPM ratio (pull-down/input).

With “GATGATTGTTCTCCCAGCTGATGAATTTTTTCTGTCGAGTAAACAAATTTTCCTAATCTTTCTGTTCAAGCGCCATCTAC”, the binding signal is 0.986 RPM ratio (pull-down/input).

Turning to “GATGATTGTTCTCCCAGCTGATGAATTACCCGGTTCGAGTAAACAAATTTTCCTAATCTTTCTGTTCAAGCGCCATCTAC”, the binding signal was 0.848 RPM ratio (pull-down/input).

For the sequence “GATGATTGTTCTCCCAGCTGATGAATTCTTAGTATCGAGTAAACAAATTTTCCTAATCTTTCTGTTCAAGCGCCATCTAC”, the binding signal was 0.963 RPM ratio (pull-down/input).

For “GATGATTGTTCTCCCAGCTGATGAATTGATGATGTCGAGTAAACAAATTTTCCTAATCTTTCTGTTCAAGCGCCATCTAC”, the binding signal is 1.39 RPM ratio (pull-down/input).

For the sequence “GATGATTGTTCTCCCAGCTGATGAATTGATTATGTCGAGTAAACAAATTTTCCTAATCTTTCTGTTCAAGCGCCATCTAC”, the binding signal is 1.31 RPM ratio (pull-down/input).

Consider “GATGATTGTTCTCCCAGCTGATGAATTCTTATGTTCGAGTAAACAAATTTTCCTAATCTTTCTGTTCAAGCGCCATCTAC”, for which the binding signal was 1.21 RPM ratio (pull-down/input).

In the case of “GATGATTGTTCTCCCAGCTGATGAATTACTACTGTCGAGTAAACAAATTTTCCTAATCTTTCTGTTCAAGCGCCATCTAC”, the binding signal is 1.23 RPM ratio (pull-down/input).

On to “GATGATTGTTCTCCCAGCTGATGAATTAATAACATCGAGTAAACAAATTTTCCTAATCTTTCTGTTCAAGCGCCATCTAC”, for which the binding signal is 2.02 RPM ratio (pull-down/input).

“GATGATTGTTCTCCCAGCTGATGAATTTCATGTTTCGAGTAAACAAATTTTCCTAATCTTTCTGTTCAAGCGCCATCTAC”: the binding signal is 0.998 RPM ratio (pull-down/input).

For the sequence “GATGATTGTTCTCCCAGCTGATGAATTGTACACATCGAGTAAACAAATTTTCCTAATCTTTCTGTTCAAGCGCCATCTAC”, the binding signal is 2.11 RPM ratio (pull-down/input).

For the sequence “GATGATTGTTCTCCCAGCTGATGAATTTATCTGATCGAGTAAACAAATTTTCCTAATCTTTCTGTTCAAGCGCCATCTAC”, the binding signal is 1.07 RPM ratio (pull-down/input).

As for “GATGATTGTTCTCCCAGCTGATGAATTAGTTTTATCGAGTAAACAAATTTTCCTAATCTTTCTGTTCAAGCGCCATCTAC”, the binding signal is 1.02 RPM ratio (pull-down/input).

As for “GATGATTGTTCTCCCAGCTGATGAATTATATAAATCGAGTAAACAAATTTTCCTAATCTTTCTGTTCAAGCGCCATCTAC”, the binding signal was 1.16 RPM ratio (pull-down/input).

As to “GATGATTGTTCTCCCAGCTGATGAATTAGTGAGATCGAGTAAACAAATTTTCCTAATCTTTCTGTTCAAGCGCCATCTAC”, the binding signal is 0.857 RPM ratio (pull-down/input).

On to “GATGATTGTTCTCCCAGCTGATGAATTGTTTATATCGAGTAAACAAATTTTCCTAATCTTTCTGTTCAAGCGCCATCTAC”, for which the binding signal is 2.47 RPM ratio (pull-down/input).

Turning to “GATGATTGTTCTCCCAGCTGATGAATTTGTTTGCTCGAGTAAACAAATTTTCCTAATCTTTCTGTTCAAGCGCCATCTAC”, the binding signal is 2.43 RPM ratio (pull-down/input).

Consider “GATGATTGTTCTCCCAGCTGATGAATTTCCTATTTCGAGTAAACAAATTTTCCTAATCTTTCTGTTCAAGCGCCATCTAC”, for which the binding signal is 0.887 RPM ratio (pull-down/input).

On to “GATGATTGTTCTCCCAGCTGATGAATTCCTAACATCGAGTAAACAAATTTTCCTAATCTTTCTGTTCAAGCGCCATCTAC”, for which the binding signal is 1.04 RPM ratio (pull-down/input).

On to “GATGATTGTTCTCCCAGCTGATGAATTTGTTTCATCGAGTAAACAAATTTTCCTAATCTTTCTGTTCAAGCGCCATCTAC”, for which the binding signal is 1.33 RPM ratio (pull-down/input).

With “GATGATTGTTCTCCCAGCTGATGAATTCTGGACATCGAGTAAACAAATTTTCCTAATCTTTCTGTTCAAGCGCCATCTAC”, the binding signal is 0.937 RPM ratio (pull-down/input).

As for “GATGATTGTTCTCCCAGCTGATGAATTCTATTGTTCGAGTAAACAAATTTTCCTAATCTTTCTGTTCAAGCGCCATCTAC”, the binding signal was 1.99 RPM ratio (pull-down/input).

On to “GATGATTGTTCTCCCAGCTGATGAATTCGGTACATCGAGTAAACAAATTTTCCTAATCTTTCTGTTCAAGCGCCATCTAC”, for which the binding signal is 0.991 RPM ratio (pull-down/input).

Consider “GATGATTGTTCTCCCAGCTGATGAATTTGGTGTTTCGAGTAAACAAATTTTCCTAATCTTTCTGTTCAAGCGCCATCTAC”, for which the binding signal is 1.12 RPM ratio (pull-down/input).

Consider “GATGATTGTTCTCCCAGCTGATGAATTAACGCTGTCGAGTAAACAAATTTTCCTAATCTTTCTGTTCAAGCGCCATCTAC”, for which the binding signal is 0.97 RPM ratio (pull-down/input).

As for “GATGATTGTTCTCCCAGCTGATGAATTTTTGGTGTCGAGTAAACAAATTTTCCTAATCTTTCTGTTCAAGCGCCATCTAC”, the binding signal was 0.926 RPM ratio (pull-down/input).

Take “GATGATTGTTCTCCCAGCTGATGAATTTAATATGTCGAGTAAACAAATTTTCCTAATCTTTCTGTTCAAGCGCCATCTAC”: the binding signal is 0.979 RPM ratio (pull-down/input).

On to “GATGATTGTTCTCCCAGCTGATGAATTCTTGTGTTCGAGTAAACAAATTTTCCTAATCTTTCTGTTCAAGCGCCATCTAC”, for which the binding signal was 1.6 RPM ratio (pull-down/input).

“GATGATTGTTCTCCCAGCTGATGAATTTTCTGGCTCGAGTAAACAAATTTTCCTAATCTTTCTGTTCAAGCGCCATCTAC”: the binding signal is 0.777 RPM ratio (pull-down/input).

For “GATGATTGTTCTCCCAGCTGATGAATTCGGTAGATCGAGTAAACAAATTTTCCTAATCTTTCTGTTCAAGCGCCATCTAC”, the binding signal was 0.874 RPM ratio (pull-down/input).

As to “GATGATTGTTCTCCCAGCTGATGAATTCGATTGCTCGAGTAAACAAATTTTCCTAATCTTTCTGTTCAAGCGCCATCTAC”, the binding signal was 0.842 RPM ratio (pull-down/input).

Consider “GATGATTGTTCTCCCAGCTGATGAATTATGTTCGTCGAGTAAACAAATTTTCCTAATCTTTCTGTTCAAGCGCCATCTAC”, for which the binding signal is 1.06 RPM ratio (pull-down/input).

With “GATGATTGTTCTCCCAGCTGATGAATTATGTTCTTCGAGTAAACAAATTTTCCTAATCTTTCTGTTCAAGCGCCATCTAC”, the binding signal was 1.15 RPM ratio (pull-down/input).

With “GATGATTGTTCTCCCAGCTGATGAATTGTGTTTGTCGAGTAAACAAATTTTCCTAATCTTTCTGTTCAAGCGCCATCTAC”, the binding signal is 2.8 RPM ratio (pull-down/input).

Turning to “GATGATTGTTCTCCCAGCTGATGAATTAAGGACATCGAGTAAACAAATTTTCCTAATCTTTCTGTTCAAGCGCCATCTAC”, the binding signal was 1.06 RPM ratio (pull-down/input).

For “GATGATTGTTCTCCCAGCTGATGAATTCATATTCTCGAGTAAACAAATTTTCCTAATCTTTCTGTTCAAGCGCCATCTAC”, the binding signal is 0.83 RPM ratio (pull-down/input).

Consider “GATGATTGTTCTCCCAGCTGATGAATTTGCAGTTTCGAGTAAACAAATTTTCCTAATCTTTCTGTTCAAGCGCCATCTAC”, for which the binding signal is 1.02 RPM ratio (pull-down/input).

As for “GATGATTGTTCTCCCAGCTGATGAATTACGATTGTCGAGTAAACAAATTTTCCTAATCTTTCTGTTCAAGCGCCATCTAC”, the binding signal was 1.16 RPM ratio (pull-down/input).

Consider “GATGATTGTTCTCCCAGCTGATGAATTGTGTTATTCGAGTAAACAAATTTTCCTAATCTTTCTGTTCAAGCGCCATCTAC”, for which the binding signal is 2.18 RPM ratio (pull-down/input).
